# Reference: PubChem BioAssay (NCATS)
# Inconclusive results are not listed. The source made the active and inactive calls. Unless noted, calls follow the shape of the dose curve; as a rule, active = well fitted curve in the direction sought with a large enough effect; inconclusive = small, poorly fitted or top-dose-only effect, or another doubt; inactive = no such curve, though single readings can be large; an effect the other way counts as inactive or inconclusive.
# Experiments:
# [1] = target: Lysosomal acid glucosylceramidase (Homo sapiens) (UniProt P04062); test: Glucocerebrosidase-p2 (AID 348; in the data active = potency below about 10 µM; also: potency is read from the fitted curve at half-maximal effect); conditions: purified GBA, blue fluorogenic substrate, 40 min
# Lysosomal acid glucosylceramidase (Homo sapiens), sequence (P04062 whole entry, looked up): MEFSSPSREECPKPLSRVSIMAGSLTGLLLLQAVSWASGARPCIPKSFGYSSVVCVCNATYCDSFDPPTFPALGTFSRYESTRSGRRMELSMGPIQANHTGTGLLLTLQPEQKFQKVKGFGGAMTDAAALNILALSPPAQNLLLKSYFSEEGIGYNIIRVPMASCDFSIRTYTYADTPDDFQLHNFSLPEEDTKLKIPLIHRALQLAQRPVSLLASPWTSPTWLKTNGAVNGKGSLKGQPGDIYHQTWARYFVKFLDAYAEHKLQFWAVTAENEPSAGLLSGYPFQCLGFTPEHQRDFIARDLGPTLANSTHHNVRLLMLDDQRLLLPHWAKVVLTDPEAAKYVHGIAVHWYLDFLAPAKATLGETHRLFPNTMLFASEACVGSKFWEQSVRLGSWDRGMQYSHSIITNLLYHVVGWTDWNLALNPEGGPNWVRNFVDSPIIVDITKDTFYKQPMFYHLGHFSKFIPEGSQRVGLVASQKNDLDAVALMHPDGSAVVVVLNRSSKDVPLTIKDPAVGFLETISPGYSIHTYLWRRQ
# How it was run: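 Compounds titrated from 0.6 nM upwards against 0.2 nM enzyme in pH 5.9 citric acid/KH2PO4, taurocholate, tween-20; blue fluorogenic substrate 80 uM, 40 min room temperature, stopped and read Ex 365/Em 440 for AC50.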
# [2] = AP1 Signaling Pathway (AID 357; active = well fitted curve in either direction with a large enough effect, not every such curve was filed as active; also: % is scaled to controls: 0 for no effect and ±100 for the full control effect); conditions: ME-180 AP-1-bla reporter, EGF-induced, beta-lactamase ratio, 5 h; at 7.69 µM (top of the series) unless noted
# How it was run: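 ME-180 cells with beta-lactamase reporter under AP-1 response element, stimulated with EC50 EGF; compounds tested in titration series, 5 h at 37 °C. CCF4 substrate added 2.5 h at room temperature; 460/530 nm emission ratio gave %activity and AC50.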
# [3] = target: Cytochrome P450 1A2 (Homo sapiens) (UniProt P05177); test: p450-cyp1a2 (AID 410; calls by dose curve; also: potency is read from the fitted curve at half-maximal effect); conditions: recombinant CYP1A2, luciferin-ME demethylation, luminescence; series mostly up to 57 µM
# Cytochrome P450 1A2 (Homo sapiens), sequence (P05177 whole entry, looked up): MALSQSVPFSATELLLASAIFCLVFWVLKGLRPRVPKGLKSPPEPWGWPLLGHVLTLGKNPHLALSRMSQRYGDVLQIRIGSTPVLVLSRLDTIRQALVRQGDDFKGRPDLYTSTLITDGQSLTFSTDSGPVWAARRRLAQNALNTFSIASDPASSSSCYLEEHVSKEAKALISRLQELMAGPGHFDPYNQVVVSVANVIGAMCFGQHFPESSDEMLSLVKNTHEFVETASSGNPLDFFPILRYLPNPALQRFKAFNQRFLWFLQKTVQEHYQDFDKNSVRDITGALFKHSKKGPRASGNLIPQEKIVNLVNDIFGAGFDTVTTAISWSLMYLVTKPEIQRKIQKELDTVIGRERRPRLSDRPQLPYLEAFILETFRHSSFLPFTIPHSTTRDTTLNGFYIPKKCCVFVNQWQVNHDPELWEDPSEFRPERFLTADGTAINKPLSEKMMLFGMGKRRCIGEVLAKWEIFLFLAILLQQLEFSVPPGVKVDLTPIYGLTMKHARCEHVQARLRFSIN
# How it was run: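 Human CYP1A2 (20nM) demethylated Luciferin-ME at its Km (100uM) in 100mM KPO4. After 10 min compound preincubation, NADPH regeneration ran the reaction 60 min at room temperature. Luciferin was read by luminescence, normalized to 57 uM furafylline.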
# [4] = NFAT Signaling Pathway (AID 444; active = well fitted curve in either direction with a large enough effect, not every such curve was filed as active;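 also: carbachol stimulus at about its EC50 of 1 µM final; % is scaled to controls: 0 for no effect and ±100 for the full control effect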); conditions: Jurkat NFAT-bla M1, carbachol, beta-lactamase ratio, 5 h; at 7.69 µM (top of the series) unless noted
# How it was run: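 Jurkat cells carrying an NFAT-driven β-lactamase reporter and co-transfected muscarinic M1 receptor were treated with compound plus carbachol (1 uM final, an EC50 level) for 5 h at 37 °C. CCF4 loading followed for 1 h at RT; 460/530 nm ratio gave %activity.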
# [5] = Stat Signaling Pathway (AID 446; active = well fitted curve in either direction with a large enough effect, not every such curve was filed as active;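 also: ME-180 cervical cancer cells given 40 pM IL-6 alongside compound; SIE-controlled beta-lactamase reporter measured as 460/530 nm FRET emission ratio; % is scaled to controls: 0 for no effect and ±100 for the full control effect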); conditions: ME-180 (cervical carcinoma) SIE beta-lactamase reporter, IL-6 stimulated, 5 h; at 7.69 µM (top of the series) unless noted
# How it was run: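 IL-6/STAT signaling read in ME-180 cells via an SIE beta-lactamase reporter. Stimulus was 40 pM IL-6 (its AC50) for 5 hrs, so both activation and inhibition register.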
# [6] = target: Glucocorticoid receptor (Homo sapiens) (UniProt P04150); test: GR-GFP Redistribution (AID 450;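 active = compounds whose dose series gives a full or clear partial fitted curve of increased nuclear translocation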; also: potency is read from the fitted curve at half-maximal effect); conditions: U2OS GR-GFP nuclear translocation, laser cytometry, 2 h
# Glucocorticoid receptor (Homo sapiens), sequence (P04150 whole entry, looked up, the tested form may be a part): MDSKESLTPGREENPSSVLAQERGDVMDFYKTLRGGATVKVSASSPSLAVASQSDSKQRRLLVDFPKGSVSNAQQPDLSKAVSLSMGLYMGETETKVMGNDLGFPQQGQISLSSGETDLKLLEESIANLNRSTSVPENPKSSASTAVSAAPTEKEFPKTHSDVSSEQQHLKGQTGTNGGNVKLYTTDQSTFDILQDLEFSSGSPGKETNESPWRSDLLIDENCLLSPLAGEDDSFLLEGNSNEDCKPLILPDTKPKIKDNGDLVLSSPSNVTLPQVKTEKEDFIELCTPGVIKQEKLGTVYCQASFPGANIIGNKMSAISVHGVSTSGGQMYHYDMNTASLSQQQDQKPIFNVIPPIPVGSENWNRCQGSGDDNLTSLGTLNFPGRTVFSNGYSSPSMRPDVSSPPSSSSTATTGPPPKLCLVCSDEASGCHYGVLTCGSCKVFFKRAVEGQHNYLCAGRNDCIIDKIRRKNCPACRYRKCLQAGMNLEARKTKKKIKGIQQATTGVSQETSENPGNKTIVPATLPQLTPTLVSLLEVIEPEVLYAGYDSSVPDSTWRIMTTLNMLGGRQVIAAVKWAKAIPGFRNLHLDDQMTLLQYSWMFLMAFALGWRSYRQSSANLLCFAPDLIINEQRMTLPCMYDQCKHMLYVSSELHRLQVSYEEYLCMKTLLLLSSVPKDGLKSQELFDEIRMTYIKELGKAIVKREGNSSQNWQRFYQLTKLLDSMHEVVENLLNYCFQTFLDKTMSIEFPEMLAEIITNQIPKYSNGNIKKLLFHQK
# [7] = target: Glucocorticoid receptor (Homo sapiens) (UniProt P04150); test: GR-EFC Redistribution (AID 451; calls by dose curve; also: potency is read from the fitted curve at half-maximal effect); conditions: CHO-K1 GR-EFC translocation, beta-gal luminescence, 2 h
# How it was run: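 CHO-K1 cells stably expressing nuclear-localized β-gal enzyme acceptor and GR fused C-terminally to the enzyme donor fragment; ligand-driven nuclear translocation restores β-gal by complementation. Compounds titrated up to 46 uM final, 2 h at 37 °C; luminescence read.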
# [8] = target: Mitogen-activated protein kinase 10 (Mus musculus) (UniProt Q61831); test: JNK3 AlphaScreen Assay (AID 530; active = well fitted curve in either direction with a large enough effect, not every such curve was filed as active;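 also: kinase came from lysate of stimulated human HepG2 cells; signal reports phosphorylation of biotinylated GST-cJun 1-79 at Ser73 with 10 µM ATP; % is scaled to controls: 0 for no effect and ±100 for the full control effect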); conditions: JNK3 lysate, c-Jun phosphorylation; series mostly up to 57.1 µM
# How it was run: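 JNK3 came from HepG2 lysates pre-activated with IL-1beta and TNF-alpha and phosphorylated biotinylated GST-cJun (1-79) at 10 uM ATP, pH 7.6, room temperature. Compounds were titrated. AlphaScreen signal used anti-phospho-cJun (Ser73) antibody.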
# [9] = target: Cytochrome P450 3A4 (Homo sapiens) (UniProt P08684); test: qHTS Assay for Activators of Cytochrome P450 3A4 (AID 885); conditions: recombinant CYP3A4, Luciferin-PPXE luminescence, 60 min; series mostly up to 57.1 µM; also: nearly all actives have a fitted effect of over 65% in size
# Cytochrome P450 3A4 (Homo sapiens), sequence (P08684 whole entry, looked up): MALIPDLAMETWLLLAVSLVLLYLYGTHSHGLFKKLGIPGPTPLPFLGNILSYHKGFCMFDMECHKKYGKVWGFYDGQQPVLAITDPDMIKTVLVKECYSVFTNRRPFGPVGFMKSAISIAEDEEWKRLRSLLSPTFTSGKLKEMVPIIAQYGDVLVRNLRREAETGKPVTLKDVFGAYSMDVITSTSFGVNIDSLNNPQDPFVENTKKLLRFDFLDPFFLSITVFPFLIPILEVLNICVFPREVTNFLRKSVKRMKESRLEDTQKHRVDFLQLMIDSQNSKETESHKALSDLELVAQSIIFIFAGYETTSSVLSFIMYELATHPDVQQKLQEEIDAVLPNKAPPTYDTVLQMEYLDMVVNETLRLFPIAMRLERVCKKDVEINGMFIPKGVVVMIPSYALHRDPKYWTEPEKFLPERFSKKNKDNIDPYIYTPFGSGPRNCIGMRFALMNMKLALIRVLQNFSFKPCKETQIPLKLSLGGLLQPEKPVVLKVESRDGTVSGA
# How it was run: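 Quantitative HTS format: compounds preincubated with 20nM human CYP3A4 and Luciferin-PPXE substrate at KM, reaction started by NADPH regeneration, stopped after 60 min, luciferase luminescence read 20 min later.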
# [10] = qHTS Assay for Lipid Storage Modulators (AID 1519; calls by dose curve); conditions: Drosophila S3 cells, BODIPY lipid droplet/cell ratio, laser cytometry, cells loaded with oleic acid; for activity change, negative = inhibition: at 57.5 µM (top of the series)
# How it was run: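 Cells seeded at 5,000 per well were treated with compounds over a concentration series and loaded with oleic acid (400 uM, as added). Lipid droplet fluorescence (488 nm excitation, 500-530 nm channel) was read by laser-scanning cytometry and normalized to 20 uM Triacsin C.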
# [11] = target: Dual specificity protein kinase CLK4 (Homo sapiens) (UniProt Q9HAZ1); test: qHTS Assay for Inhibitors of CDC-like Kinase 4 (ADP-FP Assay) (AID 1795); conditions: Transcreener ADP fluorescence polarization; series mostly up to 50 µM; also: % is scaled to controls: 0 for no effect and ±100 for the full control effect; nearly all actives have a fitted effect of over 60% in size
# Dual specificity protein kinase CLK4 (Homo sapiens), sequence (Q9HAZ1 whole entry, looked up): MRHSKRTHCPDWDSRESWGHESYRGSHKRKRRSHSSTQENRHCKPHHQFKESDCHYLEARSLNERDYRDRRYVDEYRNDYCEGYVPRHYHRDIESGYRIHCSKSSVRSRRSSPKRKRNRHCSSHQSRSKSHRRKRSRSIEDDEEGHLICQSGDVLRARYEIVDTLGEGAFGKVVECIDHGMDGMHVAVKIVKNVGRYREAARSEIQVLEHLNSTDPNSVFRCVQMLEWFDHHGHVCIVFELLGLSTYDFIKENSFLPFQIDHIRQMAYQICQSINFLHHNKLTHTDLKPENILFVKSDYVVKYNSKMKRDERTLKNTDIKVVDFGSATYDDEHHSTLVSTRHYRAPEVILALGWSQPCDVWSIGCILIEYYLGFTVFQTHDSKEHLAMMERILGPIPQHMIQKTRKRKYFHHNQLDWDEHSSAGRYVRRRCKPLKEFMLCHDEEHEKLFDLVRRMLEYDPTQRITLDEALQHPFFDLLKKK
# How it was run: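 Recombinant human Clk4 (6.25 nM) phosphorylated RS repeat peptide (100 uM) with 1 uM ATP in Tris pH 7.5/MgCl2/EGTA/DTT/Triton buffer for one hour. ADP was quantified by Transcreener competitive fluorescence polarization against an ADP calibration curve.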
# [12] = target: Ubiquitin carboxyl-terminal hydrolase 1 (Homo sapiens) (UniProt O94782); test: Inhibitors of USP1/UAF1: Pilot qHTS (AID 504865); conditions: purified USP1/UAF1, Ub-rhodamine cleavage fluorescence; series mostly up to 54.9 µM; also: nearly all actives have a fitted effect of over 35% in size; also: potency is read from the fitted curve at half-maximal effect
# Ubiquitin carboxyl-terminal hydrolase 1 (Homo sapiens), sequence (O94782 whole entry, looked up): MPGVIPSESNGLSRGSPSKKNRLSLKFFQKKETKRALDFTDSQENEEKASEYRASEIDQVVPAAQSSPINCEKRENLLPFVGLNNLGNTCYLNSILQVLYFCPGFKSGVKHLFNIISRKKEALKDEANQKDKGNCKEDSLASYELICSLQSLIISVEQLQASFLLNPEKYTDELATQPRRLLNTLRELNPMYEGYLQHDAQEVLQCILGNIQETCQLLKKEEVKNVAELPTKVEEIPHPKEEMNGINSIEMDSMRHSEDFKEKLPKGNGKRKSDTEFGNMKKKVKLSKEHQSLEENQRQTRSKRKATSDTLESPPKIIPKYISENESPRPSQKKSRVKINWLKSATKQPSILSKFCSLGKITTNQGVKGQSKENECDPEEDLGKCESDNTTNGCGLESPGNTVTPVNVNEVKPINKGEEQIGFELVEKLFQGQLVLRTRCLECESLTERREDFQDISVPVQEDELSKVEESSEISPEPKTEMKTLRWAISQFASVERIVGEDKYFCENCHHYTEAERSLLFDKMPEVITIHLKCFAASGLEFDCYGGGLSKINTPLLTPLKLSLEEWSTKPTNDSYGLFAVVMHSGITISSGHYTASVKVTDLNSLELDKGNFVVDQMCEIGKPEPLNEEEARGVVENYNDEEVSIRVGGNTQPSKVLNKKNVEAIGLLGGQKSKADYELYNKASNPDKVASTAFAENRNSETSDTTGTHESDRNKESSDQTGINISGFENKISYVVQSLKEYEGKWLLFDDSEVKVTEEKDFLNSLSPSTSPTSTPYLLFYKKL
# How it was run: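 USP1/UAF1 complex (1nM) preincubated with compound 15 min at room temperature, then Ub-Rho substrate (150nM final) added. Fluorescence read kinetically at 480/540 nm, 6 reads every 60 seconds. Buffer: 50mM HEPES pH 7.8, 0.5mM EDTA, 0.1 mg/ml BSA, 1mM TCEP, 0.01% Tween-20.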
# [13] = target: Cytochrome P450 3A4 (Homo sapiens) (UniProt P08684); test: qHTS Assay for Inhibitors and Substrates of Cytochrome P450 3A4 (AID 884); conditions: recombinant CYP3A4, Luciferin-PPXE luminescence; series mostly up to 57.1 µM; also: nearly all actives have a fitted effect of over 50% in size; also: potency is read from the fitted curve at half-maximal effect
# How it was run: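 20 nM human CYP3A4 with 25 uM Luciferin-PPXE (at KM) in 200 mM KPO4, preincubated 10 min with compound; NADPH regeneration started a 60 min RT reaction. Luciferin detected by luminescence, normalized to 57 uM ketoconazole as full inhibition.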
# [14] = Confirmation and Secondary Assay for Modulators of Hemoglobin Beta Chain Splicing at IVS2 654 locus (AID 910); conditions: HeLa EGFP-654 splicing reporter, GFP fluorescence, 48 h; series mostly up to 38.3 µM;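 also: per-well total GFP intensity by laser scanning cytometry after 2-day treatment; % of control where 0% means no effect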
# How it was run: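 HeLa cells stably carrying EGFP interrupted by mutant beta-globin IVS2-654 intron (CMV-driven) were treated with compound for 2 days at 37C; corrected splicing was scored as total peak GFP intensity per well (488 nm excitation, 500-520 nm emission).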
# [15] = qHTS profiling for inhibitors of Plasmodium falciparum proliferation (AID 504749);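 also: 0% = DMSO vehicle and full inhibition = artemisinin control; nearly all actives have a fitted effect of over 60% in size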; conditions: P. falciparum in erythrocytes, SYBR Green DNA, 72 h, at 28.7 µM (top of the series)
# How it was run: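 P. falciparum-infected erythrocytes (0.3% parasitemia, 2.5% hematocrit final) were exposed to compounds for 72 h at 37 C in 5% CO2, then lysed with SYBR Green buffer overnight at room temperature; parasite DNA fluorescence was normalized to artemisinin and DMSO controls.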
# [16] = Confirmation and Secondary Assay for Modulators of Hemoglobin Beta Chain Splicing at IVS2 705 locus (AID 930); conditions: HeLa EGFP-705 splicing reporter, GFP fluorescence, 48 h; series mostly up to 38.3 µM;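 also: HeLa cells stably expressing the EGFP-705 splicing reporter; GFP fluorescence per well restored by corrected splicing of the IVS2-705 intron in EGFP; % of control where 0% means no effect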
# How it was run: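 Per-well GFP, captured at 1 x 8 µm resolution with 488 nm excitation, served as the read-out for HeLa EGFP-705 cells incubated 2 days with test compound versus DMSO.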
# [17] = target: Cytochrome P450 2C19 (Homo sapiens) (UniProt P33261); test: qHTS Assay for Inhibitors and Substrates of Cytochrome P450 2C19 (AID 899); conditions: recombinant CYP2C19, luciferin-H EGE luminescence; series mostly up to 57.1 µM; also: potency is read from the fitted curve at half-maximal effect; nearly all actives have a fitted effect of over 60% in size
# Cytochrome P450 2C19 (Homo sapiens), sequence (P33261 whole entry, looked up): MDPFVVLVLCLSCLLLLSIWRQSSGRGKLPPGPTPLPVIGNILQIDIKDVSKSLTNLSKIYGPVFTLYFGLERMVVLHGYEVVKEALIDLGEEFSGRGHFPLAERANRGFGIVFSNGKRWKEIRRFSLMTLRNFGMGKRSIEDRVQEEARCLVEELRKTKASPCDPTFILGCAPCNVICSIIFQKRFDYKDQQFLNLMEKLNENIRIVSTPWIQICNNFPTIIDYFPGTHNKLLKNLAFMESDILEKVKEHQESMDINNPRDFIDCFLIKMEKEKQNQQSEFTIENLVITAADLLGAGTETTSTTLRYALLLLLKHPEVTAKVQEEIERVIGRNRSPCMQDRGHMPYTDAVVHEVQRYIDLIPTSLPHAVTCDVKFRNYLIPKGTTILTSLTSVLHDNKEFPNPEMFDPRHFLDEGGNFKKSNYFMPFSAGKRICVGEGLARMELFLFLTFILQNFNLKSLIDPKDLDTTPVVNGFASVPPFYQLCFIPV
# How it was run: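 In 50mM KPO4, the reaction held 5nM enzyme and KM-level (10uM) Luciferin-H EGE; it ran 60 min at 37C after NADPH regeneration and a 10 min compound preincubation. Luminescence values were scaled to 57uM ketoconazole as complete inhibition.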
# [18] = target: 3',5'-cyclic-AMP phosphodiesterase 4B (Homo sapiens) (UniProt Q07343); test: qHTS Assay for Inhibitors of PDE-IV (AID 607; active = well fitted activation curve with a large enough effect in the main read-out, with a control signal flat, not every such curve was filed as active; also: % of control where 0% means no effect); conditions: HEK293 ACTOne CNG channel cells, membrane potential fluorescence; series mostly up to 22.9 µM
# 3',5'-cyclic-AMP phosphodiesterase 4B (Homo sapiens), sequence (Q07343 whole entry, looked up): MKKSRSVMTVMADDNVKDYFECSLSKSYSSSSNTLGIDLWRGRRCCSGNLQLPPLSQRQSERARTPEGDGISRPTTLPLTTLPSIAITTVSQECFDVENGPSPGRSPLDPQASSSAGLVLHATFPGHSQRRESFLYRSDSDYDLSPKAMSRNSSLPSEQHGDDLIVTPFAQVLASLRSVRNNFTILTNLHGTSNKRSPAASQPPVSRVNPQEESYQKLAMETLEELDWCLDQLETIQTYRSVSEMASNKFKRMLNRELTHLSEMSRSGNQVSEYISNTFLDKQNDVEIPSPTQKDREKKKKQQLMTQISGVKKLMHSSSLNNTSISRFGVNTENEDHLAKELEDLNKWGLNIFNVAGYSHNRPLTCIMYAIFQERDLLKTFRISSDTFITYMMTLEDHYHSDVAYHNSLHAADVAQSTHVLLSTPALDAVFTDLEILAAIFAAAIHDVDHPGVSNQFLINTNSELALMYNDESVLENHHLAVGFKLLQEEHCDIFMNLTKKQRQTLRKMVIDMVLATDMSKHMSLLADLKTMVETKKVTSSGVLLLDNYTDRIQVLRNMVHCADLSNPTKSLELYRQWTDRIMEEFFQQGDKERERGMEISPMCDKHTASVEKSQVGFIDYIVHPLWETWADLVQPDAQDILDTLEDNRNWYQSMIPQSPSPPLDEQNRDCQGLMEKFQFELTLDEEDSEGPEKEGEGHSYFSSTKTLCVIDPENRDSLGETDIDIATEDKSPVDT
# How it was run: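 Live HEK293 cells with a modified cyclic nucleotide-gated (CNG) channel report intracellular cAMP via membrane-potential dye fluorescence (ex 535/em 590 nm). Endogenous PDE-IV was targeted. Compounds were tested at up to 22.9 uM final; RO 20-1724 100 uM served as control.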
# [19] = measured here: cell count channel max response
# [20] = measured here: lipid channel max response
smiles,measurement,setting,value
CN1CCN(c2ccnc(-c3ccc(N(C)C)cc3)n2)CC1,Potency,[1],> 11.4 µM (inactive)
same,"activity change, negative = inhibition",[2],-4.67% (inactive)
same,Potency,[3],0.794 µM (active)
same,"activity change, negative = inhibition",[4],6.45% (inactive)
same,"activity, negative = inhibition",[5],-0.21% (inactive)
same,Potency,[6],> 46 µM (inactive)
same,Potency,[7],> 46 µM (inactive)
same,Potency,[8],inactive
same,Potency,[9],inactive
same,"activity change, negative = inhibition",[10],10.5% (inactive)
same,max response,[10]; [19],22.6%
same,max response,[10]; [20],29.9%
same,Potency,[11],inactive
same,Potency,[12],inactive
C[N+](C)(C)CC(O)CC(=O)O (stereo not drawn),Potency,[13],inactive
same,Potency,[14],inactive
same,"activity change, negative = inhibition",[10],3.18% (inactive)
same,max response,[10]; [19],12.3%
same,max response,[10]; [20],21.4%
same,Potency,[12],inactive
same,"activity, negative = inhibition",[15]; parasite line A,14.7% (inactive)
same,"activity, negative = inhibition",[15]; parasite line B,11.5% (inactive)
C=C[C@](C)(O)CCC=C(C)C,Potency,[13],inactive
same,Potency,[14],inactive
same,outcome,[16],inactive
same,"activity change, negative = inhibition",[10],3.04% (inactive)
same,max response,[10]; [19],15.3%
same,max response,[10]; [20],20.7%
same,Potency,[12],inactive
COc1cccc(Cn2c(=O)c(C)nc3cnc(Nc4cccc(OC)c4)nc32)c1,Potency,[1],> 11.4 µM (inactive)
same,"activity change, negative = inhibition",[2],-28.7% (inactive)
same,"activity change, negative = inhibition",[4],19% (inactive)
same,"activity, negative = inhibition",[5],-18.7% (inactive)
same,Potency,[6],> 9.22 µM (inactive)
same,Potency,[7],> 46 µM (inactive)
same,Potency,[8],inactive
same,"activity change, negative = inhibition",[10],-5.29% (inactive)
same,max response,[10]; [19],11.9%
same,max response,[10]; [20],6.74%
same,Potency,[11],inactive
same,Potency,[12],inactive
COc1ccccc1CNc1ncnc2ccc(-c3cccc(C#N)c3)cc12,Potency,[1],> 11.4 µM (inactive)
same,Potency,[3],0.251 µM (active)
same,"activity change, negative = inhibition",[4],-8.04% (inactive)
same,"activity, negative = inhibition",[5],-17.5% (inactive)
same,Potency,[6],> 46 µM (inactive)
same,Potency,[7],> 46 µM (inactive)
same,Potency,[8],inactive
same,Potency,[13],7.94 µM (active)
same,Potency,[9],inactive
same,Potency,[17],5.01 µM (active)
same,"activity change, negative = inhibition",[10],-12.8% (inactive)
same,max response,[10]; [19],-3.32%
same,max response,[10]; [20],-14.8%
same,Potency,[11],inactive
same,Potency,[12],inactive
C=C(C)[C@H]1CC=C(C)C(=O)C1,Potency,[8],inactive
same,Potency,[13],inactive
same,"activity change, negative = inhibition",[10],-4.73% (inactive)
same,max response,[10]; [19],-28%
same,max response,[10]; [20],-15.9%
COc1cccc(Cn2c(=O)cnc3cnc(N4CCN(C)CC4)nc32)c1,Potency,[1],> 11.4 µM (inactive)
same,"activity change, negative = inhibition",[2],-3.06% (inactive)
same,"activity change, negative = inhibition",[4],-19.9% (inactive)
same,"activity, negative = inhibition",[5],-11.2% (inactive)
same,Potency,[6],> 9.22 µM (inactive)
same,Potency,[7],> 46 µM (inactive)
same,Potency,[8],inactive
same,Potency,[18],inactive
same,Potency,[9],inactive
same,"activity change, negative = inhibition",[10],5.18% (inactive)
same,max response,[10]; [19],20.4%
same,max response,[10]; [20],22.6%
same,Potency,[11],inactive
same,Potency,[12],inactive
Oc1ccc2c(c1)OCC1(O)Cc3cc(O)c(O)cc3C21 (stereo not drawn),Potency,[9],inactive
same,Potency,[14],inactive
same,outcome,[16],inactive
same,"activity change, negative = inhibition",[10],11.4% (inactive)
same,max response,[10]; [19],-15.6%
same,max response,[10]; [20],-7.12%
same,Potency,[12],79.4 µM (active)
C=CC(C)(O)CCC=C(C)C (stereo not drawn),Potency,[8],inactive
same,Potency,[13],inactive
same,"activity change, negative = inhibition",[10],-9.56% (inactive)
same,max response,[10]; [19],-17.5%
same,max response,[10]; [20],-25.1%
same,Potency,[12],inactive
